Shown are actives, neighbours in structure and some others; about 8% of the full set was active somewhere.
SW480 rereplic = DNA re-replication induction in SW480 cells. 340,000 tested, 1.8% active. Potency, µM (titrated, usually from 46.1 µM), inactives show at the highest dose re-replication activation, hits mostly activators. AID 624297. SW480 DNA re-replication, Hoechst DNA content imaging, 48 h; also: % of control where 0% means no effect; nearly all actives have a fitted effect of over 55% in size
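Cells (250 per well) received 23 nL compound or DMSO by pin tool and were kept 48 hr at 37 C, 5% CO2. Nuclei were then stained with Hoechst for 40 min and scanned for DNA content.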
HT1080 IDH1KD tx = HT-1080 IDH1 knockdown cell toxicity (counter line); AID 686971; Potency, µM (titrated, usually from 46.1 µM), without a hit: at the highest dose activity, negative = toxicity, usual class: cytotoxic; 360,000 tested, 2% active; HT-1080 IDH1 knockdown viability, ATP luminescence, 48 h;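 also: 0% = DMSO wells and -100% = cell-free medium wells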
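% activity derives from luminescence (CellTiter-Glo), normalised to DMSO and no-cell wells. HT-1080-IDH1KD cells, 750/well, had 48 h compound exposure at 37 °C.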
MCF10A rerep = induces DNA re-replication in MCF 10a normal breast cells; 350,000 tested, 2.9% active; Potency, µM (series often up to 46.1 µM), for inactives: top-dose activity, positive = re-replication, usual class: activators; AID 624296; MCF 10A DNA re-replication, Hoechst nuclear intensity, 48 h; also: % of control where 0% means no effect; nearly all actives have a fitted effect of over 50% in size
KB-3-1 tox = kills parental KB-3-1 adenocarcinoma cells | KB-3-1 viability, CellTiter-Glo ATP luminescence, 72 h | 400,000 tested, 1.4% active | Potency, µM (highest dose often 46.1 µM), hits mostly cytotoxic; also: % is scaled to controls: 0 for no effect and ±100 for the full control effect; nearly all actives have a fitted effect of over 60% in size
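Using CellTiter-Glo luminescence, growth of non-resistant KB-3-1 adenocarcinoma cells is assessed 72 h after pin-tool compound addition at 37 °C. Normalized responses across the concentration series yield fitted curves.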
HT1080NT lethal = kills 2HG-producing HT-1080-NT fibrosarcoma cells. HT-1080-NT fibrosarcoma viability, CellTiter-Glo ATP luminescence, 48 h. Potency, µM (highest dose often 46.1 µM), inactives show at the highest dose activity, negative = less viability, usual class: cytotoxic. 360,000 tested, 1.6% active;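 also: NT is the 2HG producing partner of a matched IDH1 knockdown line; 0% = DMSO-treated cells and -100% = media-only wells without cells; nearly all actives have a fitted effect of over 55% in size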
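HT-1080-NT; 750 cells/well; 5% FBS RPMI; 48 h compound, 37 degrees C; CellTiter-Glo luminescence; curve fitting and curve-class assignment.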
KB-V1 MDR tox = kills drug-selected multidrug resistant KB-V1 cells; KB-V1 MDR cells viability, CellTiter-Glo, 72 h; 400,000 tested, 3.4% active; Potency, µM (top dose mostly 46.1 µM), usual class: cytotoxic; also: % is scaled to controls: 0 for no effect and ±100 for the full control effect; nearly all actives have a fitted effect of over 60% in size
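Cytotoxicity toward P-gp-expressing KB-V1 cells was determined as loss of CellTiter-Glo luminescence after 72 h at 37 degrees C. Compounds were tested in quantitative HTS format across a concentration range, with curves fitted to normalized data.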
* = called active by the depositor; i = inactive; ? = inconclusive; · = no result given; ! = repeats disagree; [ ] = another dose, or the depositor's remark. Calls follow the shape of the dose curve; as a rule, active = well fitted curve in the direction sought with a large enough effect; inconclusive = small, poorly fitted or top-dose-only effect, or another doubt; inactive = no such curve, though single readings can be large; an effect the other way counts as inactive or inconclusive. Potency is read from the fitted curve at half-maximal effect.

SMILES	SW480 rereplic	HT1080 IDH1KD tx	MCF10A rerep	KB-3-1 tox	HT1080NT lethal	KB-V1 MDR tox
CC(=O)C1=CCC(c2cccc3ccccc23)N(S(=O)(=O)c2ccc(C)cc2)C1 (stereo not drawn)	·	?	·	?	?	10.3µM*
COc1ccc(C)cc1NC(=O)CSc1nc(=O)n(Cc2ccncc2)c2c1CCC2	·	·	·	i	·	i
COc1ccc(CCNC(=O)Cc2ccc(OCc3ccccc3)c(OC)c2[N+](=O)[O-])cc1OCc1ccccc1	-6.0%	0.4%	?	?	-0.5%	2.59µM*
COc1cccc(NC(=O)Nc2ccncc2)c1	-0.4%	-0.8%	-5.9%	i	5.9%	i
CCc1ccccc1NC(=O)Cn1c(=O)n(CCCCCC(=O)NCc2ccc(C)cc2)c(=O)c2sccc21	·	·	·	?	·	i
CCOc1ccc(CCNC(=O)C2CCC(CNS(=O)(=O)c3ccc(Cl)cc3)CC2)cc1OCC (stereo not drawn)	·	·	·	i	·	i
CCc1cc(=O)oc2cc(O[C@@H]3O[C@H](CO)[C@@H](O)[C@H](O)[C@H]3O)c(Cl)cc12	18.4µM*	4.6%	-7.1%	i	5.9%	i
CCOC(=O)C1CCN(c2c(C(=O)c3ccc(C)cc3)cnc3ccc(F)cc23)CC1	·	·	·	i	·	i
CCN(CC)CCNC(=O)C(Cl)=C1C(Cl)=C(Cl)C(Cl)=C1Cl	11.6µM*	?	10.3µM*	?	-24.2%	?
COc1ccc(N2CC(NC(=O)C(c3ccccc3)c3ccccc3)CC2=O)cc1OC (stereo not drawn)	·	·	·	i	·	i
Cc1cc(C)c2c(=N)c3ccccc3n(CCCCCCCCn3c4ccccc4c(=N)c4c(C)cc(C)nc43)c2n1	23.1µM*	?	?	?	-27.8%	i
Cc1cc(C)n2nc(C(=O)OCC(=O)N(C)Cc3ccccc3)nc2n1	-94.3%	12.8%	-1.0%	i	11.9%	i
Cc1cccn2c(=O)c3cc(C(=O)NCc4ccccc4)c(=N)n(CCOCCO)c3nc12	·	·	·	i	·	i
COc1ccc(-n2nnnc2SCC(=O)N2CCOCC2)cc1	-9.4%	-0.5%	28.8%	i	-1.5%	i
O=C(c1ccco1)N1CCN(C(=O)N2CCOCC2)CC1	0.164µM*	-4.4%	?	i	1.0%	i
Nc1ccc(S(=O)(=O)NNC(=O)C(=O)NNc2ccccc2)cc1	4.2%	?	?	i	10.3µM*	i
O=C(Nc1cccc(C(=O)Nc2ccc(Cl)cn2)c1)c1ccccc1	33.1%	2.5%	12.1%	i	-1.9%	i
O=C(OCC12CC3CC(CC(C3)C1)C2)c1ccc(NCc2cc(O)ccc2O)cc1	?	20.6µM*	25.2%	?	?	i
CC(=O)c1ccc(N2CCN(C(=O)CCCCn3c(=O)[nH]c4ccccc4c3=O)CC2)cc1	·	·	·	i	·	i
O=C(CN1C(=O)C2CCCCN2c2ccc(C(=O)N3CCCC3)cc21)NCc1ccccc1F (stereo not drawn)	·	·	·	i	·	i
COc1ccc(NC(=O)c2ccc(CN3CCc4ccccc4C3)cc2)cc1OC	?	-16.7%	14.8%	?	-24.3%	8.2µM*
COCCNC(=O)c1[nH]c2cc(C)ccc2c1Sc1ccc(Cl)cc1	·	·	·	i	·	i
c1ccc(COc2ccccc2CNC23CC4CC(CC(C4)C2)C3)cc1	?	16.4µM*	23.2%	?	13µM*	?
Cc1cc(Nc2cccc(Cl)c2)nc(-c2ccccc2O)n1	29.1µM*	?	?	i	-29.7%	i
Cc1ccc([N+](=O)[O-])cc1NC(=O)CCCOc1ccccc1	-3.3%	17.9%	8.8%	i	27.3%	10.3µM*
SMILES	SW480 rereplic	HT1080 IDH1KD tx	MCF10A rerep	KB-3-1 tox	HT1080NT lethal	KB-V1 MDR tox
O=[N+]([O-])c1ccc(CNc2ccc(Cl)cc2)s1	-6.6%	-19.9%	-9.7%	i	4.7%	i
O=C(Nc1nnc(SCc2ccc(F)cc2)s1)c1ccco1	1.6%	-2.6%	0.1%	i	-1.9%	i
NC(c1csc(NC(=O)Nc2ccc(OC(F)(F)F)cc2)n1)C1CCCCC1 (stereo not drawn)	·	?	·	?	16.4µM*	?
COc1ccc(Oc2ncnc3c2oc2ccccc23)cc1	·	·	·	i	·	i
Cc1cccc(Nc2nc(N)c([N+](=O)[O-])c(N3CCC(C)CC3)n2)c1	?	?	23.1µM*	?	?	?
Cn1cc(CN2CCC(C(=O)Nc3cccc(-c4cccc(F)c4)c3)CC2)cn1	?	23.1µM*	?	i	20.6µM*	i
O=C(Nc1ccc2nc(-c3cccnc3)[nH]c2c1)C12CC3CC(CC(C3)C1)C2	-6.1%[9.22 µM]	17.8µM*	-11.3%	11.2µM*	12.6µM*	?
Cc1cccc(C(=O)Nc2ccc(OCc3cc(=O)n4ccc(C)cc4n3)cc2)c1	·	·	·	i	·	i
CC12CCC(C(=O)N/N=C/c3ccc(O)cc3O)(OC1=O)C2(C)C (stereo not drawn)	4.61µM*	?	4.8%	?	-26.8%	?
COc1ccc(C(=O)CN2C(=O)C(C)(C)Oc3ccc(C(=O)N4CCCCCC4)cc32)cc1	4.0%	2.7%	22.0%	i	-1.3%	18.4µM*
O=C(CSc1nnc(Cc2cccs2)n1C1CCCCC1)N1CCCc2ccccc21	?	?	?	?	-15.0%	20.6µM*
O=S(=O)(c1ccccc1Cl)N1CCCC1c1nc(-c2cccc(Cl)c2)no1 (stereo not drawn)	-3.5%	-14.3%	8.5%	i	-13.4%	?
Cc1ccc(C(=O)NCC(c2ccco2)S(=O)(=O)c2ccc(Cl)cc2)cc1C (stereo not drawn)	·	·	·	i	·	i
c1ccc(CCn2nnnc2C(c2cccnc2)N2CCN(c3nc4ccccc4s3)CC2)cc1 (stereo not drawn)	-19.3%	-16.9%	9.9%	i	-12.6%	?
CC[n+]1ccnc2ccccc21	·	·	·	i	·	?
O=C(CCCc1nc2ccccc2s1)N1CCN(S(=O)(=O)c2cccs2)CC1	7.4%	-2.8%	?	i	-0.1%	23.1µM*
COc1ccc(C(NC(=O)c2cc(OC)ccc2OC)c2ccccc2)cc1 (stereo not drawn)	?	?	?	?	?	8.2µM*
Cc1ccc(C)c(S(=O)(=O)c2nnn3c2nc(N2CCCCC2)c2sccc23)c1	·	·	·	i	·	?
CCOC(=O)/C(C#N)=C/c1c(OCC)n(CC)c2ccccc12	13.6%	-1.1%	14.9%	i	3.6%	7.31µM*

Screening data from PubChem BioAssay.
